This is a sample that favours compounds with a hit; in the whole collection about 8.9% have one here.
IMPase cell inh – cell-permeable inhibitors of inositol monophosphatase (IMPase); P97697; CHO-M1 cells, IP1 accumulation, HTRF TR-FRET ratio; 120,000 tested, under 10 active; inhibition (IP1 accumulation), % at 46.1 µM; active = well fitted curve in the direction sought with a large enough effect in the signal ratio, not every such curve was filed as active; inconclusive = small, poorly fitted or top-dose-only effect, or a change in a side signal; inactive = no such curve, though single readings can be large or run the other way; the % refers to the signal ratio;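 also: cells stimulated with carbachol in lithium chloride buffer; plate controls were DMSO basal wells for no effect and reference inhibitor wells for full effect; higher means more IMPase inhibition seen as more IP1 and lower FRET ratio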
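Seeded CHO-M1 cells were dosed with compound at up to 46 uM, stimulated with carbachol for 30 min, then lysed in IP-One detection reagents. Higher IP1 lowers the TR-FRET signal.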
ALOX12 inhib – blocks human 12-lipoxygenase activity | Potency, µM (top dose mostly 57.1 µM), for the others: at the highest dose activity change, negative = inhibition, most hits filed as inhibitors | 0.12% of 150,000 active | purified 12-hLO, xylenol orange hydroperoxide absorbance | P18054; also: potency is read from the fitted curve at half-maximal effect; nearly all actives have a fitted effect of over 55% in size
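Lipoxygenase turnover measured by absorbance at 573 and 405 nm after Fe-XO development. Human 12hLO 150 nM, arachidonate 40 uM, pH 7.0 Hepes buffer with detergent; 15 min compound preincubation, 30 min reaction.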
IMPase Li cell – cell-permeable IMPase inhibitors with lithium potentiation | Potency, µM (titrated, usually from 59.4 µM), inactives show at the top dose activity, negative = IMPase inhibition, actives largely listed as inhibitors | 0.35% of 210,000 active | AID 1457 | CHO-M1 cells, IP1 TR-FRET (IP-One), carbachol + lithium;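 also: IP1 builds up when IMPase is blocked and the TR-FRET signal falls; potency is read from the fitted curve at half-maximal effect; plate controls were basal vehicle for no effect and high inhibitor control for full effect; nearly all actives have a fitted effect of over 50% in size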
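IP1 accumulation measured by competitive TR-FRET in lysed CHO-M1 cells after 30 min compound exposure at 37C, with a small lithium addition to potentiate weak responses. Hill-equation AC50 from ratio and donor-channel data.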
HPGD inh – inhibitors of human 15-hydroxyprostaglandin dehydrogenase (HPGD); Potency, µM, for the others: top-dose activity change, negative = inhibition, usual class: inhibitors; AID 894; P15428; 4.3% of 150,000 active; purified HPGD, NADH fluorescence kinetic, PGE2 substrate; active = well fitted inhibition curve with a large enough effect, not every such curve was filed as active; inconclusive = small, poorly fitted or top-dose-only effect, or another doubt; inactive = no such curve, though single readings can be large or run the other way; also: potency is read from the fitted curve at half-maximal effect
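20 nM HPGD preincubated 15 min at room temperature with compound in 50 mM Tris-HCl pH 8, 0.01% Tween 20. Started with 1 mM NAD+ and 30 uM prostaglandin E2; NADH fluorescence (360/450 nm) read 5 times over 30-s intervals, last minus first.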
NPSR antag – antagonists of human neuropeptide S receptor cAMP signaling | Q6W5P4 | CHO-NPSR cells, cAMP TR-FRET, antagonist mode | Potency, µM (top dose mostly 38.3 µM), without a hit: top-dose activity change, negative = inhibition, actives largely listed as inhibitors | 1% of 220,000 active | AID 1461; also: potency is read from the fitted curve at half-maximal effect; nearly all actives have a fitted effect of over 50% in size
Target sequence (Q6W5P4 whole entry, looked up): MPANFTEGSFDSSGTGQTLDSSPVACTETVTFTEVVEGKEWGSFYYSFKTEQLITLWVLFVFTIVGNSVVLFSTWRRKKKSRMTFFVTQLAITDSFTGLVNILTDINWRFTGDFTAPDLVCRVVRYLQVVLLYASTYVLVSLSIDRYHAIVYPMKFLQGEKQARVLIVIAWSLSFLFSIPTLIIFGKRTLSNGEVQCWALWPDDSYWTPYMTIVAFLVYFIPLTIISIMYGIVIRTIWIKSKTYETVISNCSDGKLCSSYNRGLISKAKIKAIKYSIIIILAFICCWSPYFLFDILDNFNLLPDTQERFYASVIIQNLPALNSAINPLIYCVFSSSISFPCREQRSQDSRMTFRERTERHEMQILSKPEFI
ALDH1A1 inh – inhibitors of human aldehyde dehydrogenase 1A1; AID 1030; Potency, µM (doses to about 75.3 µM), without a hit: top-dose activity, negative = inhibition, hits mostly inhibitors; Purified ALDH1A1, NADH fluorescence, propionaldehyde substrate; P00352; 7.3% of 220,000 active; active = well fitted inhibition curve with a large enough effect, not every such curve was filed as active; inconclusive = small, poorly fitted or top-dose-only effect, or another doubt; inactive = no such curve, though single readings can be large or run the other way;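 also: potency is read from the fitted curve at half-maximal effect; plate controls were no enzyme wells and a reference inhibitor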
* = called active by the depositor; ? = inconclusive; . = no result given; ! = not confirmed by another sample; [ ] = remark or other dose. Unless noted, calls follow the shape of the dose curve; as a rule, active = well fitted curve in the direction sought with a large enough effect; inconclusive = small, poorly fitted or top-dose-only effect, or another doubt; inactive = no such curve, though single readings can be large; an effect the other way counts as inactive or inconclusive. Unless noted, % is scaled to controls: 0 for no effect and ±100 for the full control effect.

SMILES	IMPase cell inh	ALOX12 inhib	IMPase Li cell	HPGD inh	NPSR antag	ALDH1A1 inh
CC(C)(C)NC(=O)NC(=O)CN1CCN(c2ccc(O)cc2)CC1	.	.	10%	.	14%	22µM*
S=C(NCc1ccco1)Nc1ccc(Cl)cc1Cl	.	-2%	1%	28µM*	6%	-1%
O=C(CSc1nnc(Cc2cccs2)n1Cc1ccco1)Nc1ccc(Br)cc1	17	-28%	48%[38.3 µM]	?	?	20µM*
COc1ccc(/C=C2/N=C(SCC(=O)Nc3cc(C)on3)N(c3ccccc3)C2=O)cc1	-8	0%	-14%	27%	7%	6%
CCc1cccc(CC)c1NC(=S)NCCc1c(C)[nH]c2ccccc12	.	?	7%	-4%	-33%	-8%
O=c1cc(-c2ccccc2Cl)oc2c([N+](=O)[O-])c(O)cc(O)c12	.	-4%[0.00818 µM]	12%	28µM*	-15%	-11%
O=C(CCc1ccccc1)NCCC1=CCCCC1	.	0%	8%	25µM*	0%	5%
Cc1ccc(S(=O)(=O)Nc2nc(C)c(NC(=O)Nc3ccc(Cl)cc3Cl)s2)cc1	6	7.1µM*	14%[38.3 µM]	-5%	-12%[46.1 µM]	-6%
COc1ccc(CNC(=O)C(c2ccncc2)N(C(=O)Cc2cccs2)c2ccccc2C)cc1 (stereo unspecified)	-7[1.84 µM]	-4%	20%[38.3 µM]	-3%	-17%[46.1 µM]	?
CC(C)(C)C(=O)CSc1ncnc2c1cnn2-c1ccccc1	.	.	.	.	-29%	.
CCOC(=O)Cc1nnc(NC(=O)CSc2ccccc2)s1	7	-4%	19%[38.3 µM]	-4%	-7%[46.1 µM]	-1%
NC1=NC(c2ccccc2)=NC1(NC(=O)c1ccccc1)C(Cl)Cl (stereo unspecified)	.	.	.	.	15%	.
CCCCCCCCNC(C)C(O)c1ccc(SC(C)C)cc1 (stereo unspecified)	.	-2%	15%	-3%	?	7.9µM*!
CC[C@H](C)[C@H](NC(=O)c1ccc(Cl)cc1)C(=O)OCC(=O)c1ccc2c(c1)NC(=O)CO2	8	-4%	32%[38.3 µM]	-13%	?	-11%
Cc1cc(=O)[nH]c(N/N=C/c2ccccn2)n1	.	0%	14%	-18%	7%	-13%
CC/C(=C(/CC)c1ccc(O)cc1)c1ccc(O)cc1	.	-17%	31%	-19%	?	2%
CCCn1c(=S)[nH]c2ccccc2c1=O	.	.	4%	.	-6%	2%
CN1C(=O)C(CC(=O)Nc2ccc(F)cc2)N(CCCc2ccccc2)C1=S (stereo unspecified)	7	-6%	-8%[38.3 µM]	-8%	-28%[46.1 µM]	?
C#CCNC(=O)c1ccc(OCc2ccccc2)cc1Cl	.	.	-15%	.	7%	-1%
Cc1noc(NS(=O)(=O)c2ccc(NC(=O)CSc3ncccn3)cc2)c1C	-15	-3%	20%[38.3 µM]	-6%	11%[46.1 µM]	20µM*
CS(=O)(=O)N(CC(=O)NCCSCc1c(F)cccc1Cl)c1ccc2c(c1)OCO2	2	-12%	33%[38.3 µM]	-13%	-4%[46.1 µM]	2.5µM*
Cn1c(SCC(=O)c2ccccc2)nnc1C1COc2ccccc2O1 (stereo unspecified)	.	.	.	.	-2%	?
CCc1nnc(NC(=O)C2CCCCC2)s1	-1	-2%	-6%	?	-3%[46.1 µM]	25µM*
COc1ccc(CCNC(=O)CCCn2c(SCC#N)nc3ccccc3c2=O)cc1OC	2	-6%	9%[38.3 µM]	-6%	-10%[46.1 µM]	-6%
CC(c1ccccc1)C1C(C#N)=C(N)SC(N)=C1C#N (stereo unspecified)	12	-21%	.	.	5%[46.1 µM]	20µM*
Cc1sc2nc(SCC(=O)NCCO)n(-c3ccccc3)c(=O)c2c1C	.	.	-1%	.	22%	?
COCCNC(=S)Nc1ccccc1[N+](=O)[O-]	.	.	6%	.	5%	-10%
O=C(c1ccc(-c2nnc(Nc3ccccc3)c3ccccc23)cc1)N1C[C@H]2C[C@H](C1)c1cccc(=O)n1C2	6	-3%	16%[38.3 µM]	32µM*	-14%[46.1 µM]	13%
Cn1c(N/N=C/c2c[nH]c3ccccc23)nc2ccccc21	16	?	-29%[38.3 µM]	?	-16%[46.1 µM]	16µM*
